Screening data deposited in PubChem by Broad Institute.
Vaccinia stage – blocks a specific stage of Vaccinia orthopoxvirus infection. Vaccinia-infected cells, mCherry/Venus stage reporter fluorescence; hits give low values. activity change (mCherry), % (no concentration beside the values). 0.01% of 89,000 active; in the data active = activity change below about -37%, passing the limit was not always enough; tested in A549 cells
Large screens that a line does not name were inactive. Many of the other results were omitted from the sample, so hits are more common in it than they were.

CN(C)C(=O)c1ccc(-c2ccc3c(c2)[C@H]2[C@H](CCN2Cc2ccc4c(c2)OCO4)[C@H](CO)N3)cc1	none
COc1ccccc1CN1CC[C@H]2[C@H](CO)Nc3ccc(-c4ccc(C(=O)N(C)C)cc4)cc3[C@H]21	Vaccinia stage -40
COCCNC(=O)c1cc2c(c(-c3cccc(-c4cccc(F)c4)c3)n1)[C@@H](CCO)N([S@](=O)C(C)(C)C)C2	none
COCC#Cc1ccc2c(c1)O[C@@H](CN(C)S(=O)(=O)c1ccc(C)cc1)[C@H](C)CN([C@H](C)CO)S2(=O)=O	none
C[C@H](CO)N1C[C@H](C)[C@@H](CN(C)Cc2ccccc2)Oc2cc(C#C[C@@H](C)O)ccc2S1(=O)=O	none
COc1ccccc1-c1cccc(-c2nc(C(=O)N3CCN(C)CC3)cc3c2[C@@H](CCO)N([S@](=O)C(C)(C)C)C3)c1	none
O=C(C[C@H]1CC[C@H]2[C@@H](COC[C@H](O)CN2Cc2cccc(F)c2)O1)NCc1cccc(F)c1	none
COc1cccc(-c2cnc3c(c2)C(=O)N([C@@H](C)CO)C[C@H](C)[C@H](CN(C)Cc2ccc(F)cc2)O3)c1	none
O=C(C[C@@H]1C=C[C@H](NC(=O)CN2CCOCC2)[C@@H](CO)O1)NCCc1ccncc1	none
COc1ccc2c3c([nH]c2c1)[C@H](CO)N(C(=O)c1ccncc1)CC31CN(C(=O)C2CCC2)C1	none
O=C(C[C@H]1C[C@@H]2c3cc(NC(=O)Nc4ccccc4)ccc3O[C@@H]2[C@@H](CO)O1)NC1CCCCC1	none
CO[C@H]1CN(C)C(=O)c2ccc(NC(=O)C3CC3)cc2OC[C@H](C)N(C(=O)c2ccccn2)C[C@H]1C	none
CN(C)C(=O)c1ccc(-c2ccc3c(c2)[C@@H]2[C@@H](CCN2Cc2ccc4c(c2)OCO4)[C@H](CO)N3)cc1	none
C[C@@H]1CN([C@H](C)CO)C(=O)Cc2cc(NC(=O)Nc3cccc4ccccc34)ccc2O[C@@H]1CN(C)Cc1ccc(C(=O)Nc2ccccc2N)cc1	none
CO[C@H]1CN(C)C(=O)c2cc(NC(=O)CC(F)(F)F)ccc2OC[C@H](C)NC[C@@H]1C	none
COc1ccc(NC(=O)NC[C@H]2CC[C@H]3[C@H](CN3Cc3ccccc3C(=O)O)O2)cc1	none
